A selection: hits, their analogues and other compounds. The true share with any hit is near 11%.
SW480 rereplic: A quantitative high throughput screen for small molecules that induce DNA re-replication in SW480 colon adenocarcinoma cells | SW480 DNA re-replication, Hoechst DNA content imaging, 48 h | Potency, µM (highest dose often 46.1 µM), hits mostly activators | 1.8% of 340,000 active | AID 624297, 2012; also: nearly all actives have a fitted effect of over 55% in size
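Image-based DNA-content assay: after two days of treatment, nuclei were labelled with the DNA dye Hoechst and imaged, and hits were compounds raising the count of nuclei showing high fluorescence intensity.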
VP16 counter: VP16 counterscreen qHTS for inhibitors of ROR gamma transcriptional activity; Drosophila S2 Gal4-VP16 UAS-luciferase, luminescence, 20 h; AID 2546, 2010; 3.5% of 310,000 active; Potency, µM (highest dose often 53.6 µM), actives largely listed as inhibitors;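 also: Gal4-VP16 expression switched on by copper sulfate through the metallothionein promoter; nearly all actives have a fitted effect of over 50% in size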
RORgamma inh: qHTS for inhibitors of ROR gamma transcriptional activity; Nuclear receptor ROR-gamma (Mus musculus), P51450; 5.4% of 310,000 active; Potency, µM (titrated, usually from 53.6 µM), hits mostly inhibitors; AID 2551, 2010; Drosophila S2 Gal4-RORgamma UAS-luciferase reporter, 20 h; also: nearly all actives have a fitted effect of over 60% in size
Target sequence (P51450 whole entry, looked up, the tested form may be a part): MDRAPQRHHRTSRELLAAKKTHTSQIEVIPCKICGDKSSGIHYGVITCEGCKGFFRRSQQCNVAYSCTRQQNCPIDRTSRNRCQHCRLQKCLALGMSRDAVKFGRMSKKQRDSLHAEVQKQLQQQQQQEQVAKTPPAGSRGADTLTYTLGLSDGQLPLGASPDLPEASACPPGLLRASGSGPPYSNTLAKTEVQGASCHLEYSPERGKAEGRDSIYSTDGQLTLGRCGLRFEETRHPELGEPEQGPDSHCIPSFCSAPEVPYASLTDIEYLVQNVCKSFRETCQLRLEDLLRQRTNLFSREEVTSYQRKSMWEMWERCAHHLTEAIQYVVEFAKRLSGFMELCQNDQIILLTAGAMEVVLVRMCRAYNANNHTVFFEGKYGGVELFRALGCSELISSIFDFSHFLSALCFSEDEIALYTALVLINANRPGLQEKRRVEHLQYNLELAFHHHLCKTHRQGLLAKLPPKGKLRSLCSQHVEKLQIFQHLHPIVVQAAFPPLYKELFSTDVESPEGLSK
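Luciferase reporter read in Schneider cells carrying Gal4-RORγ (mouse) and UAS-Photinus luciferase; cells given compound 1 h before 700 uM copper sulfate induction, then incubated 20 h at ambient temperature.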
IL1B secr inh: qHTS for Inhibitors of Inflammasome Signaling: IL-1-beta AlphaLISA Primary Screen | THP-1 LPS/ATP IL-1B secretion, AlphaLISA, 16 h; stronger effect = lower value | 4.7% of 360,000 active | AID 743279, 2014 | activity change, % at 57.5 µM; in the data active = activity change below about -50%; inconclusive = mostly about -30% to -49%
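THP-1 cells pretreated 1 hr with compounds (up to 57.5 uM final), then stimulated with LPS (250 ng/mL final) plus ATP (1.25 mM final); secreted IL-1B measured by AlphaLISA after 16 hr, decreased signal indicating inhibition.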
MCF10A rerep: A quantitative high throughput screen for small molecules that induce DNA re-replication in MCF 10a normal breast cells; AID 624296, 2012; Potency, µM (top dose mostly 46.1 µM), actives largely listed as activators; MCF 10A DNA re-replication, Hoechst nuclear intensity, 48 h; 2.9% of 350,000 active; also: nearly all actives have a fitted effect of over 50% in size
Each line names hits and unclear results; the compound was inactive in the other large screens. Unless noted, calls follow the shape of the dose curve; as a rule, active = well fitted curve in the direction sought with a large enough effect; inconclusive = small, poorly fitted or top-dose-only effect, or another doubt; inactive = no such curve, though single readings can be large; an effect the other way counts as inactive or inconclusive.

CCN(Cc1nc2cc(Cl)ccc2c(=O)[nH]1)C(=O)c1cc(C2CC2)nn1-c1ccccc1	MCF10A rerep 16.4µM (no result: VP16 counter, RORgamma inh)
C=CC[C@@H]1C=C[C@H](O/N=C(\C)CCN2CCc3nc(CC)c(CC)cc3C2)[C@H](CO)O1	none (no result: SW480 rereplic, IL1B secr inh, MCF10A rerep)
Nc1c(C(=O)NCc2ccco2)c2nc3ccccc3nc2n1CCc1ccccc1F	SW480 rereplic 5.8µM, IL1B secr inh -58, MCF10A rerep 2.6µM
O=C(c1ccccc1)c1coc(-c2ccccc2)c1	none (no result: VP16 counter, RORgamma inh)
COc1cc(O)c(C(CCN2CCCC(C)C2)c2ccc3c(c2)OCO3)c(OC)c1 (configuration not stated)	none
CC(C)(C)c1ccc(C(=O)/C=C2\NC(=O)CS2)cc1	VP16 counter 10µM, RORgamma inh 3.2µM, MCF10A rerep inconclusive
CCCn1nnnc1NC(=O)c1cc(Br)ccc1OC	VP16 counter 5.62µM, RORgamma inh 3.16µM
N=c1c2c(n(Cc3ccccc3)c3c1CCC3)CCC2	VP16 counter inconclusive, MCF10A rerep inconclusive
CCOC(=O)c1c(NC(=O)COC(=O)CCCOc2ccc(OC)cc2)sc(C(=O)N(C)C)c1C	none (no result: VP16 counter, RORgamma inh)
COC(=O)Cc1ccc(OC2(C)CCN(Cc3ccccc3)C2)cc1 (configuration not stated)	none (no result: SW480 rereplic, VP16 counter, RORgamma inh, MCF10A rerep)
N#C/C(C(N)=O)=c1/ccc2c(c1)N1C3=C(CCCC3)CC3CCCCC31N=2 (configuration not stated)	VP16 counter inconclusive, IL1B secr inh -101.8
O=C(NCCNC(=O)c1cnccn1)c1ccc(Cl)c(Cl)c1	none
COCCNc1nc(C)nc2c1nc(-c1ccccc1)n2CCCN1CCCCC1C (configuration not stated)	none (no result: SW480 rereplic, IL1B secr inh, MCF10A rerep)
O=[N+]([O-])c1ccc(NC(=S)NCc2ccc(F)cc2)cc1	SW480 rereplic inconclusive, VP16 counter inconclusive, RORgamma inh inconclusive, IL1B secr inh -100, MCF10A rerep 16µM
C=CCn1c(SCC(=O)NC2CC2)nnc1C1CC1	none (no result: VP16 counter, RORgamma inh)
CN1CCN(C(=O)/C(=C/c2ccc([N+](=O)[O-])cc2)NC(=O)c2ccccc2)CC1	none
Cc1nc(NC(=O)CCl)sc1C(=O)N(C)C	SW480 rereplic inconclusive, VP16 counter inconclusive, RORgamma inh inconclusive, IL1B secr inh -81
COc1ccc(C2/C=C\CN(C(=O)C3CCCC3)C(C)C(=O)N2Cc2ccc(F)cc2)cc1 (configuration not stated)	none (no result: SW480 rereplic, IL1B secr inh, MCF10A rerep)
Cc1[nH]n(-c2ccccc2)c(=O)c1/C=N/n1c(C)nc2ccccc2c1=O	SW480 rereplic inconclusive, VP16 counter inconclusive, RORgamma inh 5.6µM
Clc1nc(CN2CCOCC2)nc2sc3c(c12)CCC3	RORgamma inh inconclusive
CC(CCc1ccccc1)NCc1ccc(Cl)cc1Cl (configuration not stated)	IL1B secr inh -70, MCF10A rerep inconclusive
O=C(NCc1cn(-c2ccccc2)nc1-c1ccccc1)c1cccc([N+](=O)[O-])c1	SW480 rereplic inconclusive, VP16 counter inconclusive, IL1B secr inh inconclusive
COc1cc(/C=C/[N+](=O)[O-])ccc1OCc1cccc(C(=O)O)c1	SW480 rereplic inconclusive, RORgamma inh 7.1µM, IL1B secr inh -97, MCF10A rerep 10µM
O=C(O)CSc1nnc(NC(=O)c2ccc3c(c2)OCO3)s1	VP16 counter 12.6µM, RORgamma inh 12.6µM
COCCN1C(=O)N(c2cccc(OC)c2)C(=O)C1CC(=O)Nc1ccc(OC)cc1 (configuration not stated)	none (no result: VP16 counter, RORgamma inh)
O=c1[nH]c(NCCO)nc2c1C1(CCCCC1)Cc1ccccc1-2	VP16 counter inconclusive
O=C(OC(C(=O)Nc1cc(Cl)cc(Cl)c1)c1ccccc1)C1=COCCO1 (configuration not stated)	IL1B secr inh -50.9
COc1cccc2cc(/C(=N/O)c3ccc(Br)cc3)oc12	VP16 counter inconclusive, MCF10A rerep inconclusive
CC1CCc2[nH]c3ccc(C(=O)N4CCCC(C(F)(F)F)C4)cc3c2C1 (configuration not stated)	SW480 rereplic inconclusive, IL1B secr inh -62 (no result: VP16 counter, RORgamma inh)
Cc1nc(-c2ccc3c(c2)OCCO3)cs1	none
S=C(Nc1ccccc1)Nc1ccc(Cl)cc1Cl	RORgamma inh inconclusive
O=C(NC1CCOCC1)C1CCC(=O)N(CCc2ccc(Cl)cc2)C1 (configuration not stated)	SW480 rereplic inconclusive
CO[C@@H]1COC(=O)[C@H](CCSC)NC(=O)C/C=C\[C@@H](C)COC(=O)[C@@H]2CCCN2C(=O)C/C=C\[C@H]1C	none (no result: SW480 rereplic, IL1B secr inh, MCF10A rerep)
CCN1CCN(c2nc(N)c([N+](=O)[O-])c(Nc3cccc(C)c3)n2)CC1	none (no result: IL1B secr inh)
CCOC(=O)CNc1nc(C(C)(C)C)nc2c1nnn2Cc1ccccc1	SW480 rereplic inconclusive, VP16 counter inconclusive, RORgamma inh inconclusive, MCF10A rerep inconclusive
CNC(=O)c1ccc(CN(C)C(=O)c2cccc(S(=O)(=O)N3CCc4ccccc4C3)c2)cc1	none (no result: SW480 rereplic, VP16 counter, RORgamma inh, MCF10A rerep)
CC1(C)CN=c2s/c(=C\c3ccc(Cl)cc3)c(=O)n2C1	IL1B secr inh -85.5
CC(=O)c1ccc(-c2cccc(-c3cc(=O)oc4ccc(C(C)(C)C)cc34)c2)cc1	none
CCCCCCC1CC(CSC(=N)N)OC1=O (configuration not stated)	IL1B secr inh -83.4, MCF10A rerep inconclusive
COCCNC(=O)c1c(N)n(CCC2=CCCCC2)c2nc3ccccc3nc12	SW480 rereplic 21µM, IL1B secr inh -72, MCF10A rerep 15µM
COc1ccc(C2=NN(C(=O)c3cccs3)C(c3ccccc3OC)C2)cc1OC (configuration not stated)	IL1B secr inh -84.1
Cc1cccc(Nc2nc(N)c([N+](=O)[O-])c(N3CCC(C)CC3)n2)c1	SW480 rereplic inconclusive, RORgamma inh inconclusive, IL1B secr inh -89.9, MCF10A rerep 23.1µM
CCCc1[nH][nH]c(=O)c1C(c1ccc(Cl)cc1)C(C#N)C#N (configuration not stated)	IL1B secr inh -83
O=C1[C@H](Cc2ccccc2)NCC=CC[C@H](c2ccc(Cl)cc2)N1Cc1ccccc1	SW480 rereplic inconclusive, IL1B secr inh -52.3 (no result: VP16 counter, RORgamma inh)
O=C(NCCCN1CCCCC1)C1CCN(S(=O)(=O)N2CCC3(CC2)OCCO3)CC1	none
CCC(C)Sc1cc(C(F)(F)F)c(C(=O)Nc2ccc(Cl)cc2)cn1 (configuration not stated)	RORgamma inh inconclusive, IL1B secr inh -88, MCF10A rerep inconclusive
O=c1cnc2ccccc2n1Cc1ccc(Br)cc1	RORgamma inh inconclusive
Cc1cc[n+]2cc(-c3cccc([N+](=O)[O-])c3)c(-c3cccc([N+](=O)[O-])c3)cc2c1	SW480 rereplic 2.6µM
O=C(COc1cccc(Br)c1)N/N=C1\CCCc2ccccc21	none
Cc1ccc(/C=N/n2c(C3CCCCC3)n[nH]c2=S)o1	VP16 counter inconclusive, RORgamma inh 11.2µM
Cc1nc(NC(=O)C(Cl)Cl)sc1C(=O)N(C)C	none

From PubChem BioAssay
